Experimental data as given in PubChem BioAssay AID488859 (Sanford-Burnham Center for Chemical Genomics, 2010).
Screen size: about 1,400 compounds; about 970 (69%) were called active. Inconclusive results (about 5%) are left out. So high a share suggests a set chosen from earlier hits. These entries were drawn from the full list. Values without a mark were called inactive. No stated cut-off is given here; in the data, active means inhibition above about 45%; inconclusive means no clear call, values can overlap the other calls; inactive means below that.

Each compound was assayed against Ubiquitin-conjugating enzyme E2 N (Homo sapiens) (UniProt P61088) (assay: UBC13 polyubiquitination inhibitors, single-point retest, confirmation, biochemical, TR-FRET, single concentration (AID 488859)). Settings: at 10 µM, stronger effect = higher value.
Ubiquitin-conjugating enzyme E2 N (Homo sapiens), sequence (P61088 whole entry, looked up): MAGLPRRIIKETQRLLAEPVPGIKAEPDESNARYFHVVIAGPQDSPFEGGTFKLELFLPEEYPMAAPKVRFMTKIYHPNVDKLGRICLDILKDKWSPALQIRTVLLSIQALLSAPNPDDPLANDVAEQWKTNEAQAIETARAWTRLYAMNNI

| SMILES | inhibition |
| --- | --- |
| CN1CCN(CCCNC(=O)c2ccc(/C=C3\Oc4ccccc4N(Cc4ccc(Cl)cc4)C3=O)cc2)CC1 | 111% (active) |
| O=S(=O)(c1ccc(NC(=S)NN=C(C2CC2)C2CC2)cc1)N1CCOCC1 | 60.4% (active) |
| OCCNc1nc(Nc2ccc(Cl)c(Cl)c2)nc2ccccc12 | 92% (active) |
| COc1cccc(N(C(=O)c2snc(C(N)=O)c2N)C(C(=O)NCC2CCCO2)c2c[nH]c3ccccc23)c1 (stereo not drawn) | 57.9% (active) |
| Cc1cccc(OCC(O)CN2CCN(CCN3C(=O)c4cccc5cccc(c45)C3=O)CC2)c1C (stereo not drawn) | 101% (active) |
| Cc1cccc(-n2cnc(C(=O)NNC(=S)Nc3ccccc3)c2)n1 | 107% (active) |
| NC(=O)NC(CC(=O)NNC(=O)c1ccccn1)c1ccc(Cl)cc1 (stereo not drawn) | 95.3% (active) |
| Cc1ccc(C(=O)N/C(=C/c2ccc(-c3cccc([N+](=O)[O-])c3)o2)C(=O)NCCCN(C)C)cc1 | 78% (active) |
| COc1cccc2sc3cc(NCC[C@@H]4CCCN4C)ccc3c(=O)c12 | 41.3% |
| CCC(C(=O)NC1CCCC1)N(C(=O)c1snc(C(N)=O)c1N)c1ccc2c(c1)OCCO2 (stereo not drawn) | 95% (active) |
| CN(C)CCCN(C(=O)c1ccc(S(=O)(=O)N2CCCCCC2)cc1)c1nc2ccc(Br)cc2s1 | 107% (active) |
| COc1ccc(C(CNC(=O)c2cccc(NS(=O)(=O)c3ccc(C)c(F)c3)c2)N2CCCC2)cc1 (stereo not drawn) | 94.5% (active) |
| C#CCOCCOCCOCCNc1nc(N2CCN(C(=O)C([C@@H](C)CC)n3cc(C(N)COC(=O)C(F)(F)F)nn3)CC2)nc(N2CCN(C(=O)[C@H](CCCCN)n3cc(C(N)CC(C)C)nn3)CC2)n1 (stereo partly drawn) | 103% (active) |
| O=c1cc(CO)oc(C(Nc2cccc([N+](=O)[O-])c2)c2ccccn2)c1O (stereo not drawn) | 39.1% |
| COc1ccnc2c1c(=O)n(Cc1cccc(F)c1)c(=O)n2C | 52.3% (active) |
| CCOC(=O)C1=C(c2ccccc2)O/C(=C(/C(=O)OC)C(F)(F)F)S1 | 42.4% |
| c1ccc(C[C@H]2CNCCN2CCC23CC4CC(CC(C4)C2)C3)cc1 | 42.5% |
| COc1ccc(N(C(=O)c2snc(C(N)=O)c2N)C(C(=O)NC2CCCC2)c2ccco2)cc1OC (stereo not drawn) | 96.8% (active) |
| COc1ccc2sc(-c3ccccc3OC)c(-c3ccc(OCCN4CCCC4)cc3)c2c1 | 54.8% (active) |
| C=C1c2c(Cl)ccc(O)c2C(O)=C2C(=O)[C@]3(O)C(O)=C(C(N)=O)C(=O)[C@@H](N(C)C)[C@@H]3[C@@H](O)C12 (stereo partly drawn) | 50.8% (active) |
| c1ccc2c(CCN3CCNC[C@H]3Cc3cccc4ccccc34)cccc2c1 | 44.3% |

| SMILES | inhibition |
| --- | --- |
| CCOc1ccc(N(C(=O)c2snc(C(N)=O)c2N)C(C(=O)NCC2CCCO2)c2c[nH]c3ccccc23)cc1 (stereo not drawn) | 100% (active) |
| C#CCOCCOCCOCCNc1nc(N2CCN(C(=O)CCCCCCCCCCNC(=O)[C@H]([C@@H](C)CC)n3cc(CCCCN=C(N)N)nn3)CC2)nc(N2CCN(C(=O)CCCCCCCCCCNC(=O)[C@H](CO)n3cc(CCCSC)nn3)CC2)n1 | 121% (active) |
| O=C(COC(=O)Cn1cnc2ccccc2c1=O)NCc1ccccc1Cl | 57.6% (active) |
| O=c1cc(CO)oc(C(Nc2cccc(C(F)(F)F)c2)c2ccccn2)c1O (stereo not drawn) | 88.9% (active) |
| Cc1ccccc1C(=O)OC1OC(=O)C(Cl)=C1Nc1ccccc1 (stereo not drawn) | 88.9% (active) |
| CCN1CCN(CCNC(=O)c2ccc(/C=C3/Sc4ccccc4N(Cc4cccc(C)c4)C3=O)cc2)CC1 | 85.6% (active) |
| NC(N)=Nc1nc(-c2ccccc2)c2cc(Cl)ccc2n1 | 79.9% (active) |
| CCN1C(=NCc2ccc(OC)cc2)N[C@@H](CCc2ccccc2)[C@H](C(=O)NCc2ccc(OC)cc2)[C@H]1C | 34.8% |
| NC(N)=N/N=C/c1ccc(OCc2ccc(Cl)cc2Cl)cc1 | 121% (active) |
| C#CCOCCOCCOCCNc1nc(N2CCN(C(=O)C(Cc3ccc(O)cc3)n3cc(C(N)CC(C)C)nn3)CC2)nc(N2CCN(C(=O)C(Cc3ccc(O)cc3)n3cc(C(N)C(C)CC)nn3)CC2)n1 (stereo not drawn) | 23.8% |
| CC1CN(C(=O)CCC(=O)NCCCN2CCC(Cc3ccccc3)CC2)c2cc(Cl)ccc2O1 (stereo not drawn) | 87.8% (active) |
| COc1ccc(C(CNC(=O)c2ccc(S(=O)(=O)Nc3ccccc3F)cc2)N(C)C)cc1 (stereo not drawn) | 114% (active) |
| COc1ccc2sc(-c3ccc(S(C)(=O)=O)cc3)c(C#Cc3cncn3C)c2c1 | 29.5% |
| CCN(CC)CCNC(=O)c1ccc(NC(=O)c2cc(-c3ccncc3)nc3ccccc23)cc1 | 91.5% (active) |
| Cn1c(C(=O)NCCCN2CCN(c3cccc(Cl)c3)CC2)cc2c(=O)n(C)c3ccccc3c21 | 38.7% |
| CCN(CC)CCC(c1cc(OC)c(OC)c(OC)c1)c1c(OC)cc(OC)c2c(-c3ccccc3)cc(=O)oc12 (stereo not drawn) | 35.1% |
| Cc1ccc(NC2=C(Cl)C(=O)OC2OC(=O)c2ccccc2C)cc1 (stereo not drawn) | 62% (active) |
| CCCOc1ccc(Cl)cc1Nc1nc(NCCO)nc(N2CCCC2)n1 | 16.5% |
| CC(=O)NC(=S)NNC(=O)c1ccc(Br)cc1 | 89.8% (active) |
| Cc1ccc(C(C(=O)NCC2CCCO2)N(C(=O)c2snc(C(N)=O)c2N)c2ccc(C(C)C)cc2)o1 (stereo not drawn) | 30.4% |
| CCOc1ccc2nc(N(CCCN(C)C)C(=O)c3ccc(C(=O)c4ccccc4)cc3)sc2c1 | 111% (active) |

| SMILES | inhibition |
| --- | --- |
| Cc1ncc(CO)c(/C=N/NC(=O)c2cccc(S(=O)(=O)N3CCCC3)c2)c1O | 32.9% |
| CCCCN(C)CCCNC(=O)c1cc(-c2cccs2)nc2ccccc12 | 45.7% (active) |
| CCCCCCCCCCOC(=O)Cn1c(COc2cccc(OC)c2)[n+](C)c2ccccc21 | 63.8% (active) |
| CN(C)CC(O)COc1ccc(C(C)(C)c2ccc(OCC(O)CN(C)C)cc2)cc1 (stereo not drawn) | 60.5% (active) |
| O=c1c2c(nc3n1CCCCC3)sc1c(O)cccc12 | 104% (active) |
| COc1ccc(-n2nnnc2-c2nc3ccccc3s2)cc1 | 51.1% (active) |
| NC[C@H](Cc1ccccc1)NCCc1cc(C(F)(F)F)cc(C(F)(F)F)c1 | 40.1% |
| COc1ccc(/C=N\NC(=O)c2sc(N)nc2C)cc1OC | 110% (active) |
| CCCC[C@@H]1CN=C(N)N1CCc1cc(C(F)(F)F)cc(C(F)(F)F)c1 | 55.4% (active) |
| CN(C)CCCN(C(=O)c1ccc(S(=O)(=O)N2CCCCCC2)cc1)c1nc2cc3c(cc2s1)OCCO3 | 110% (active) |
| COc1ccccc1NC(=O)CSc1nnc(-c2ccoc2C)n1CCc1ccccc1 | 94.4% (active) |
| Cc1cccc(-c2nc3ccc(C(=O)NCCN4CCN(C)CC4)cc3nc2-c2cccc(C)c2)c1 | 72.8% (active) |
| Cc1ccc(-c2noc(CCC(=O)Nc3ccccc3N3CCN(C)CC3)n2)cc1 | 92.8% (active) |
| C#CCOCCOCCOCCNc1nc(N2CCN(C(=O)[C@H](CCCCN)n3cc([C@@H](N)C(C)CC)nn3)CC2)nc(N2CCN(C(=O)[C@H](Cc3ccc(O)cc3)n3cc([C@@H](N)C(C)CC)nn3)CC2)n1 (stereo partly drawn) | 105% (active) |
| CN(C(=O)CN(CCO)CC(=O)N(C)C(C)(C)Cc1ccccc1)C(C)(C)Cc1ccccc1 | 44.3% |
| CC1CC(C)(C)n2c(O)c(N=NC(N)=S)c3cccc1c32 (stereo not drawn) | 107% (active) |
| O=C(CCCCCn1c(=O)[nH]c2ccccc2c1=O)NCCc1c[nH]c2ccccc12 | 67.3% (active) |
| Cc1ccc(N(C(=O)c2snc(C(N)=O)c2N)C(C(=O)NCC2CCCO2)c2c[nH]c3ccccc23)cc1 (stereo not drawn) | 70.6% (active) |
| CN(C)c1ccnc2sc3c(=O)n(Cc4ccccc4)cnc3c12 | 57.1% (active) |
| C#CCOCCOCCOCCNc1nc(N2CCN(C(=O)CCCCCCCCCCNC(=O)Cn3cc(CCCCCN)nn3)CC2)nc(N2CCN(C(=O)CCCCCCCCCCNC(=O)[C@H](CO)n3cc(CCCSC)nn3)CC2)n1 | 129% (active) |
| CCOC(=O)N1CCN(C(=O)Cc2ccc(-n3c(=S)[nH]c4ccccc4c3=O)cc2)CC1 | 37.3% |

| SMILES | inhibition |
| --- | --- |
| CSCCC(NC(=O)c1ccc(Cl)cc1Cl)C(=O)NNC(=O)c1csc(N2CCOCC2)n1 (stereo not drawn) | 55.6% (active) |
| C#CCOCCOCCOCCNc1nc(N2CCN(C(=O)CCCCCCCCCCNC(=O)[C@H](CCCCN)n3cc(C)nn3)CC2)nc(N2CCN(C(=O)CCCCCCCCCCNC(=O)[C@H](CO)n3cc(CCCSC)nn3)CC2)n1 | 121% (active) |
| CCOC(=O)[C@@H]1[C@H]2COc3cc(OC)ccc3[C@H]2N2C(=O)N(c3ccc(F)cc3)C(=O)[C@]12C | 1.2% |
| CC[C@@H](C)[C@@H]1CN([C@@H](C)CN2CCC[C@H]2CN2C(N)=NC[C@H]2C(C)C)C(=N)N1CCc1ccc(Cl)c(Cl)c1 | 38.2% |
| CCOC(=O)c1cccc(NS(=O)(=O)c2c(C(=O)N3CCCCCC3)c(C)n(C)c2C)c1 | 43.9% |
| COC(=O)c1cc(-c2cccs2)nc2ccccc12 | 18.1% |
| COc1cccc(Cn2cnc3c([N+](=O)[O-])c(C)c(C)cc32)c1 | 63.7% (active) |
| CCOCCCNC(=O)c1cn(CC(C)C)c(=O)c2c1c1ccccc1n2C | 37.9% |
| C#CCOCCOCCOCCNc1nc(N2CCN(C(=O)C([C@@H](C)O)n3cc([C@@H](N)CCCCN)nn3)CC2)nc(N2CCN(C(=O)[C@H](CCCCN)n3cc(CN)nn3)CC2)n1 (stereo partly drawn) | 113% (active) |
| CCOC(=O)c1ccc(NC(=O)c2nc[nH]c2C(=O)NCc2ccccc2)cc1 | 25.1% |
| Cc1ccc(NC(=O)c2cnc(SCC(=O)NCC3CCCO3)n(C)c2=O)cc1 (stereo not drawn) | 95.9% (active) |
| Cc1cc(C)c(NC(=O)C[N+](C)(C)CC(O)COc2cccc3ccccc23)c(C)c1 (stereo not drawn) | 60.3% (active) |
| CN1CCC(CN)(N2CCN(c3ccccc3)CC2)CC1 | 48.6% (active) |
| CCCCN(CCCC)CCC(O)c1cc2c(Cl)cc(Cl)cc2c2cc(C(F)(F)F)ccc12 (stereo not drawn) | 56.5% (active) |
| CC1(C)Cc2ccccc2-c2[nH]c(=S)[nH]c(=O)c21 | 26.2% |
| O=C(CCCCCN1C(=O)c2cccc3cccc(c23)C1=O)NCc1ccco1 | 50.7% (active) |
| CCN(CC(=O)NCc1cccs1)C(=O)c1cccc(S(=O)(=O)Nc2ccccc2OC)c1 | 106% (active) |
| CC(C)n1cnc2c(Nc3cccc(Cl)c3)nc(N(CCO)CCCO)nc21 | 30.6% |
| C[C@@H](CN1CCC[C@H]1CN1C(N)=NC[C@@H]1Cc1ccccc1)N1C[C@@H](Cc2ccccc2)N(CCCC2CCCC2)C1=N | 58.5% (active) |
| Cc1c(CN2CCC(CO)(CCOc3ccccc3)CC2)[nH]c2ccc(Cl)cc12 | 74% (active) |
